# Data as given in ChEMBL document CHEMBL4513216, “Probing the Open Global Health Chemical Diversity Library for Multistage-Active Starting Points for Next-Generation Antimalarials” (ACS Infect Dis, 2020).
# In all, about 68,000 compounds went through this assay and about 2,700 (4%) showed an effect of 50% or more. The sample as a whole holds a higher share of strong results than the screen did.
# System: Plasmodium berghei
# Test: Screen against P. berghei liver stage (PbLuc), transformed with Luciferase, at 2uM
# Format: functional, HepG2
# Details: tested at 2 uM
row,Compound,INHIBITION [%]
1,Cn1cccc1C(=O)NCc1cn2c(n1)CN(Cc1ccccn1)CC2,20.43
2,COC(=O)C(C)N1CCCc2cc(OC)ccc2C1 (centres undefined),58.69
3,COc1ccc(CC(=O)N2CCCC2c2nc(C)c(C)c(O)n2)cc1 (centres undefined),29.48
4,CN(C)C[C@@H]1OC[C@H]2CN(Cc3ccoc3)CC[C@H]21,0.13
5,O=C(Nc1ccccc1)N1C[C@@H]2C[C@H](C(=O)N3CCOCC3)[C@H](C1)O2,24.15
6,Cn1nc(-c2cccs2)cc1[C@H]1CN2CC[C@H]1C[C@@H]2CNS(C)(=O)=O,40.83
7,CCOc1ccc(OCCN2CCC(N3CCNC3=O)CC2)cc1,12.81
8,Fc1cccc(NCc2ncc[nH]2)c1,51.08
9,Cc1cc(-c2nn(C)c(Cl)c2CN2CC[C@H](CO)[C@@H](O)C2)no1,-5.87
10,Cc1cc(C)n(CC2(CNC(=O)C(c3ccccc3C)N(C)C)CC2)n1 (centres undefined),-14.49
11,CCNC(=O)[C@@H]1C[C@H](N)CN1C(=O)c1c[nH]c2ccccc12,22.16
12,O=C(NCc1ccccc1)C1CN(c2ccccn2)CCO1 (centres undefined),82.2
13,c1ccc(COC[C@H]2CC[C@H]3[C@H](CCN3Cc3ccccn3)O2)nc1,4.54
14,Cc1cc(NC(=O)c2ccc(-n3ncc(C#N)c3N)cc2)n(C)n1,-28.98
15,O=C(CSc1ccc(F)cc1)NS(=O)(=O)c1ccc2c(c1)OCCO2,13.91
16,Cc1nnc2n1CCN(C(=O)c1cnc3c(cnn3CC(C)C)c1)C2,56.89
17,CC(C)NC(=O)N1CCN(CC2CC2)CC2(CC(=O)N(C)C2)C1 (centres undefined),49.9
18,NCc1cn(CC2CCCN(C(=O)CC3=CCCCC3)C2)nn1 (centres undefined),16.72
19,CN(Cc1ccco1)Cc1ccccc1CNC(=O)c1cnc[nH]1,21.27
20,CC1CCCN(C(=O)Cn2cc(I)cn2)C1 (centres undefined),37.18
21,CCn1cc(S(=O)(=O)Nc2ccc3[nH]c(C4CCC4)nc3c2)cn1,-16.18
22,CCCc1nc(CN2CCOC(Cn3cncn3)C2)no1 (centres undefined),37.52
23,O=C1CC[C@H]2CN(Cc3ncc[nH]3)CC[C@H]2N1CC1CCNCC1,17.37
24,COCC(=O)NC1CC2(CCN(Cc3ccco3)CC2)c2ccccc21 (centres undefined),-40.39
25,Cn1c(=O)ccn(CC(=O)Nc2cnccc2O)c1=O,16.37

row,Compound,INHIBITION [%]
1,O=C(NCCc1cccs1)N1CCCC1CCCO (centres undefined),8.03
2,O=C(Cn1nc(-c2ccc(F)cc2)oc1=O)NCCc1ccccc1,20.57
3,CNS(=O)(=O)c1cccc(C(C)NCc2ccccc2)c1 (centres undefined),12.75
4,CCc1ccc(C(=O)NCCNc2ncccn2)cc1,56.02
5,Cc1cnn(C2CCCN(C(=O)c3ccc(N(C)C)nn3)C2)c1 (centres undefined),69.41
6,CN1CC2(CCN(Cc3ncc[nH]3)CC2)CC1=O,73.62
7,O=C1CCCN1CCN1CCC(c2ccn[nH]2)CC1,33.26
8,Cc1ccc2c(ccn2CCC(=O)O)c1,-7.01
9,N#Cc1nc(COc2ccc3c(c2)OCO3)oc1N1CCCCCC1,18.85
10,CC(C)N(Cc1cccc(Cl)c1)Cc1nnsc1Cl,16.72
11,CN1CCCC1CCn1ccnc1-c1nc(-c2ccccc2)no1 (centres undefined),17.37
12,CCN(C(=O)CSc1ccc(C(F)(F)F)cn1)C1CC1,-69.56
13,CC(C)Cc1cc(NC(=O)c2ccccc2F)n(C)n1,-68.24
14,O=C1OCCN1CCc1nc(-c2cc3c4c(c2)CC(=O)N4CCC3)cs1,78.51
15,O=C(C1CCC2(CCN(Cc3cccnc3)CC2)CO1)N1CCCC1 (centres undefined),-84.83
16,COCCC(=O)N1CC[C@H]2O[C@@H](C)C[C@H]2C1,26.31
17,CCn1nc(C)c(CNC(=O)NCC(C)(O)c2ccc(C)o2)c1C (centres undefined),-109.32
18,Cc1ccc(N(CC(=O)N2CCCCC2)C(=O)C2COCCO2)cc1 (centres undefined),72.49
19,CCn1ccnc1CN1CCNCC1C (centres undefined),-47.18
20,Cc1noc(-c2ccnc(Oc3ccc(CN4CCCC4)cc3C)c2)n1,27.72
21,c1ccc([C@@H]2CN(Cc3ccncc3)C[C@H]2c2cc[nH]n2)cc1,48.22
22,CN(C)[C@@H]1CN(C(=O)COc2cccc(F)c2)C[C@H]1O,-0.83
23,c1cnn(CC2CN(CCCOc3ccc4c(c3)OCO4)CCO2)c1 (centres undefined),-14.46
24,CCc1nc(CNC(C)Cn2cccn2)cs1 (centres undefined),55.7
25,CC(C)c1nnc2sc(CC3CN(Cc4ccccc4)CCO3)nn12 (centres undefined),23.33

row,Compound,INHIBITION [%]
1,Cc1oc(NC(=O)C(C)N2CCN(CCO)CC2)c(C#N)c1C (centres undefined),51.08
2,Cc1ccc(CN2CCC3(CC2)CC(c2cccnc2)C(=O)N3C)o1 (centres undefined),8.6
3,CC(C)CCN1C[C@@H]2C[C@H](C(=O)Nc3ccccc3)[C@H](C1)O2,73.15
4,CCCC(C)NC(=O)c1ccc(-c2ccco2)[nH]c1=O (centres undefined),-1.87
5,CNC(=O)Nc1cc(-c2ccccc2C)nn1CCO,-3.51
6,CN(CCO)CC1COCCN1C(=O)C1CCCCC1 (centres undefined),-23.4
7,CC(=O)N1CC[C@H]2OCC[C@@]2(C(=O)NCCc2ccccn2)C1,7.55
8,Cc1ccc([C@@H]2CN(S(=O)(=O)N3CCC(C)CC3)C[C@H]2N(C)C)cc1,65.1
9,Cc1nc(N2CCOCC2)nc2c1CCN(C(=O)C1(C#N)CC1)CC2,-24.04
10,O=C(NC1CCC(O)CC1)c1ccc2nc(-c3ccccc3)cn2c1 (centres undefined),2.17
11,Cc1occc(=O)c1OCc1noc(C(=O)NC(C)C)n1,2.06
12,Cc1cc(C(=O)NCc2c(C)nn(C)c2C)nc(N2CCOCC2)n1,-68.8
13,COc1c(CNC2CCN(C(=O)C(C)C)CC2)c(C(C)C)nn1C,11.2
14,Cc1cc(C(=O)N2CCc3c(ncn3CCc3ccccc3)C2)on1,50.59
15,c1ccc(COCC2CN(Cc3ccsc3)Cc3nccn3C2)nc1 (centres undefined),59.88
16,COC(=O)[C@H]1C[C@@H](O)CCN1S(=O)(=O)c1ccc(F)cc1F,16.25
17,CCc1nc(CN(C)C2CCN(CCn3cccn3)C2)no1 (centres undefined),51.94
18,O=C(c1ccccc1)N1CCCC2(CCN2Cc2cccc(F)c2)C1 (centres undefined),29.03
19,Nc1ccc(C(=O)N2CCC(Oc3cccc(C(F)(F)F)c3)CC2)cn1,17.2
20,CCCn1nnnc1CN(C)C(C)c1ccc(C)cc1 (centres undefined),67.28
21,CCN1CCCN(C(=O)c2cnc(OC(C)C)c(Cl)c2)CC1,-16.16
22,CC(C(=O)N(C)C)N1CCCN(C(=O)Oc2ccccc2)CC1 (centres undefined),10.43
23,COc1cccc2c1OCC(C(=O)NCCn1nc(C)c(Cl)c1C)C2 (centres undefined),24.36
24,CC(C)N(C)Cc1nnc2n1CCN(Cc1ccncc1)CC2,-2.32
